Over roughly 33,000 sequences, “E-score (-0.5 to 0.5)” has its median near -0.04; the highest 2% begin near 0.36. This excerpt belongs to a sample that is enriched for the highest values.
Molecular target: T1, Hmlalpha2 (UniProt P0CY09)
T1 sequence: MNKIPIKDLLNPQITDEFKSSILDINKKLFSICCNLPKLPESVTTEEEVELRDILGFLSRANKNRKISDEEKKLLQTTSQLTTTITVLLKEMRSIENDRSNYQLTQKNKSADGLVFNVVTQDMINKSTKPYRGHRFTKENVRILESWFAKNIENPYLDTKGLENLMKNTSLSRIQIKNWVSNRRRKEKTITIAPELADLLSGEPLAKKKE
Assay: PBM E-score (8-mer binding enrichment) (E-score (-0.5 to 0.5)); higher = stronger / more preferred TF binding
Conditions: protein concentration: 200 nM; construct: GST-full length
Description: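 Universal 'all 10-mer' protein binding microarrays (Agilent AMADID 015681) probed with GST-tagged S. cerevisiae TFs (full-length or DBD) made by in vitro transcription/translation (PURExpress), about 100-200 nM. Bound TF was detected with fluorescent anti-GST. Each ungapped 8-mer (which stands for itself and its reverse complement) is scored by the PBM enrichment score (E-score), a modified Wilcoxon-Mann-Whitney statistic from -0.5 to +0.5, computed with the Universal PBM Analysis Suite. Scale: above 0.35 generally sequence-specific binding.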

| Sequence | PBM E-score |
| --- | --- |
| CGTAATAC | 0.378 |
| AATCCGTG | -0.129 |
| GCATTTCA | -0.082 |
| CTGTTTAA | 0.11 |
| GACACATA | 0.26 |
| ATGTATCC | 0.294 |
| GCTGTTAA | 0.262 |
| CCGGTGCA | -0.247 |
| CGATTTTA | 0.081 |
| ACGTAGAT | 0.267 |
| ACACGACC | 0.396 |
| ATACATAC | 0.386 |
| ATTACGGG | -0.0184 |
| GCAGTTGA | -0.157 |
| CCCATACC | -0.159 |
| CATTAACC | 0.128 |
| CGCTGAGA | -0.139 |
| ACCATTGA | 0.0496 |
| CTTGTACC | 0.0814 |
| TGACCAAA | -0.0837 |
| AAGGGATC | -0.156 |
| ACGCTATA | 0.0242 |
| CGTTAACG | 0.211 |
| CTAGATCC | -0.22 |
| AGTAACTA | 0.213 |

| Sequence | PBM E-score |
| --- | --- |
| GTCATGCA | 0.133 |
| ACCTTGTA | 0.402 |
| CACTAGGA | -0.225 |
| AATACATA | 0.444 |
| ACTACATC | 0.275 |
| GCATGGCC | -0.0405 |
| CCTTGCCC | -0.198 |
| AAACATGT | 0.445 |
| TGCTTACA | 0.305 |
| CTTGTATC | 0.264 |
| ATACGGTG | -0.0688 |
| TAGTGTAA | 0.323 |
| ATTTAACG | 0.355 |
| ACAACATA | 0.382 |
| GTCTACAC | 0.364 |
| AGATGCCA | -0.254 |
| CCTGTAAA | 0.328 |
| GTGTAGAA | 0.445 |
| ACTAACAA | 0.253 |
| GGAAGCTA | -0.236 |
| AATGTAAT | 0.461 |
| ACATAACG | 0.368 |
| CAACACGA | 0.419 |
| GGCGTAAA | 0.217 |
| AATACTCA | 0.18 |

| Sequence | PBM E-score |
| --- | --- |
| GGTGTAAA | 0.351 |
| GCTTACAC | 0.362 |
| CTACAGCC | -0.113 |
| GCTTACAA | 0.275 |
| TAGCTCAA | -0.0444 |
| ACCCTAAT | -0.101 |
| AAAGCGAC | 0.0782 |
| CATAAACA | 0.384 |
| CTCGTAAG | 0.172 |
| AAAACATC | 0.311 |
| GTTGTGTA | 0.448 |
| AAGGTGGT | -0.0621 |
| TAACATCA | 0.338 |
| CCCTTTAG | -0.261 |
| ATATGTAA | 0.416 |
| AGTAGACG | 0.0433 |
| CTTTTATA | 0.0262 |
| ACATGTGC | 0.352 |
| CTCTACGC | 0.0772 |
| AGTTTGCG | -0.0236 |
| GGCAGTTA | 0.0486 |
| TACGCGTA | 0.409 |
| ATTACGAA | 0.289 |
| GTGTAAGA | 0.401 |
| AGTCAACA | 0.269 |

| Sequence | PBM E-score |
| --- | --- |
| ACTTAACA | 0.388 |
| ATGCGTTC | 0.122 |
| ATGTTAAG | 0.445 |
| AGGCTGCC | -0.401 |
| CTTAACCC | -0.0467 |
| CCTCTCAC | -0.127 |
| GTGCATGA | 0.0341 |
| GTTACTGA | 0.171 |
| GTTGGCGA | -0.0755 |
| TCACAGCA | 0.0289 |
| GGTGTTAC | 0.223 |
| ATGTGAAT | 0.297 |
| AGACTGGA | -0.0528 |
| AAACAACA | 0.367 |
| ACATAGCC | 0.231 |
| AGCGTTAA | 0.0425 |
| AGGTCTGG | -0.101 |
| AAAGCCAT | 0.0384 |
| AATACCCT | -0.0975 |
| AGCGAGTC | -0.136 |
| CCCTTAAC | -0.0469 |
| AACGAACC | 0.036 |
| AATTGACA | 0.275 |
| CCATTGCG | -0.262 |
| CTACACTC | 0.145 |

| Sequence | PBM E-score |
| --- | --- |
| CTAGCAAG | -0.133 |
| TCAGAAGA | -0.267 |
| ACCACGGG | -0.213 |
| GTACACTA | 0.135 |
| GAACTACA | 0.197 |
| ATTGTACG | 0.123 |
| AACGCATG | 0.248 |
| ACTACACA | 0.406 |
| AAAACATT | 0.242 |
| CGTACCTA | -0.0874 |
| TAAGTGGA | 0.0716 |
| ACAAGCCT | 0.227 |
| CGTGTTGA | 0.446 |
| AGTGTTAG | 0.0767 |
| TATCAACA | 0.365 |
| AATTCTGC | -0.061 |
| TCACAACA | 0.324 |
| ACGTTATC | 0.145 |
| CAACATGA | 0.449 |
| AATATGTA | 0.386 |
| CAGATACC | -0.251 |
| CTGGATCC | -0.25 |
| CCCTGGGC | -0.302 |
| TAAACTTA | 0.228 |
| ATTTACGC | 0.347 |

| Sequence | PBM E-score |
| --- | --- |
| AGTGTATA | 0.114 |
| CTAATGTA | 0.262 |
| CCCGGTTC | -0.22 |
| CGGAACCC | -0.13 |
| ACAATACA | 0.326 |
| ATACGTAA | 0.379 |
| AGGCACGC | -0.188 |
| GGGCCAAA | -0.124 |
| TAACAAGA | 0.377 |
| GATGAGCC | -0.213 |
| AACCATGA | 0.149 |
| CTTTTACA | 0.453 |
| CTGCCATC | -0.239 |
| GCTGTACA | 0.154 |
| AAATGTAG | 0.113 |
| CTGCGCGC | -0.00351 |
| TCATGCAA | 0.107 |
| AGATATAA | 0.127 |
| ACATATTG | 0.142 |
| CAAACCCG | -0.0693 |
| ACTTACAG | 0.134 |
| TGTGTTAA | 0.471 |
| TCTTAACA | 0.404 |
| CCGATTAC | 0.216 |
| CCACGACC | -0.0888 |

| Sequence | PBM E-score |
| --- | --- |
| ATGGTAGA | 0.079 |
| GACGTAAA | 0.28 |
| CTCAGAGA | -0.0918 |
| GACATACA | 0.315 |
| CCTTCACA | 0.0306 |
| CTACACGC | 0.428 |
| AACACGGT | 0.402 |
| CGTGTTGC | 0.301 |
| CCACACGG | -0.0191 |
| ATCAACAA | 0.306 |
| GTTATGAA | 0.186 |
| CCTTTACG | 0.223 |
| TCCTCGCA | -0.204 |
| ACACGGTG | 0.392 |
| ACCACCGT | -0.0982 |
| TAATAACA | 0.387 |
| AGGTAAAC | 0.26 |
| ACACGTGG | 0.293 |
| ACATGATA | 0.435 |
| AATGTAGT | 0.249 |
| TAACACTA | 0.316 |
| AATTAGAA | 0.0299 |
| GCTGTCCA | -0.0572 |

From the supplement of paper PMC3334620
